# In the library only some 8.7% were active in any assay of this set; here they are far more common.
# JMJD2A Tudor inh = inhibitors of human JMJD2A Tudor domain; O75164; AlphaScreen JMJD2A-Tudor / H3K4me3 peptide binding; Potency, µM (titrated, usually from 114 µM), for inactives: at the top dose activity change, negative = inhibition, most hits filed as inhibitors; 390,000 compounds, 4.4% hits; AID 504339; note: % is set by controls: 0 for no effect and ±100 for the full control effect; nearly all actives have a fitted effect of over 50% in size
# ALOX12 inh = ALOX12 (human) lipoxygenase inhibition | 580,000 compounds, 1.1% hits | purified 12hLO, xylenol orange hydroperoxide absorbance | Potency, µM (doses to about 108 µM), for inactives: at the top dose activity change, negative = inhibition, usual class: inhibitors; note: % is set by controls: 0 for no effect and ±100 for the full control effect
#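 Hydroperoxide product was detected by ferrous iron/xylenol orange as the 573 to 405 nm absorbance ratio. Arachidonic acid at 40 uM (final) was turned over for 30 min at room temperature by 150 nM human 12hLO, pH 7.0 Hepes buffer, after 15 min compound preincubation.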
# HP1b chromo inh = blocks HP1-beta chromodomain binding to methylated histone tails; AlphaScreen HP1-beta / biotin-H3K9me3 peptide binding; Potency, µM (top dose mostly 114 µM), for the others: at the top dose activity change, negative = inhibition, most hits filed as inhibitors; 390,000 compounds, 0.56% hits; note: nearly all actives have a fitted effect of over 70% in size
#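 Compound inhibition of the preformed complex between 50 nM HP1-beta and 50 nM biotinylated H3K9me3 peptide was read by AlphaScreen. Buffer was PBS pH 7.4 with 0.01% Tween-20. Incubations ran 30 min at room temperature, with 10 ug/mL donor/acceptor beads.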
# BAZ2B block = blocks human BAZ2B; Q9UIF8; AlphaScreen BAZ2B-H3K14Ac peptide displacement; Potency, µM (top dose mostly 114 µM), for the others: at the top dose activity change, negative = inhibition, actives largely listed as inhibitors; 360,000 compounds, 4.4% hits; note: % is set by controls: 0 for no effect and ±100 for the full control effect; nearly all actives have a fitted effect of over 60% in size
#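 Protein-peptide AlphaScreen: BAZ2B 50 nM, b-H3K14Ac 50 nM, 1x PBS pH 7.4 + 0.01% Tween-20. Preincubation 30 min RT; cpd 30 min RT (top 110 uM); beads 20 min RT, light-protected.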
# Sfp PPTase inh = inhibitors of Bacillus subtilis Sfp phosphopantetheinyl transferase; Biochemical Sfp PPTase activity, qHTS; Potency, µM, inactives show largest response in the series, negative = inhibition, most hits filed as inhibitors; 310,000 compounds, 3.5% hits; AID 1490;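 note: the enzyme is Sfp with the accession as filed and its product quenches rhodamine fluorescence; 0% = enzyme reaction without inhibitor and -100% = no enzyme wells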
#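 Buffer: 50 mM Hepes-Na pH 7.6, 10 mM MgCl2, 0.01% Nonidet P-40, 0.01% BSA. Enzyme 15 nM, pre-exposed to compound 15 min; substrates then added and fluorescence change tracked over 30 min.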
# G9a inh = G9a (human) methyltransferase inhibition; Potency, µM (titrated, usually from 102 µM), for inactives: top-dose activity, negative = inhibition, hits mostly inhibitors; Q96KQ7; G9a H3K9 monomethylation, AlphaScreen, 2 h; 350,000 compounds, 8.8% hits; note: % is set by controls: 0 for no effect and ±100 for the full control effect; nearly all actives have a fitted effect of over 75% in size
#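 Using a bead-based AlphaScreen, monomethylated H3K9 product from 2 h room-temperature reactions (G9a 20 nM, peptide 500 nM, SAM 20 uM) was detected with 0.5 ug/mL rabbit anti-H3K9me1 antibody.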
# Numbers without * were called inactive; ? = inconclusive; . = not tested or not shown; [ ] = dose if it differs, or a comment. Calls come from the whole dose curve; as a rule, active = well fitted curve in the direction sought with a large enough effect; inconclusive = small, poorly fitted or top-dose-only effect, or another doubt; inactive = no such curve, though single readings can be large; an effect the other way counts as inactive or inconclusive. Potency is the fitted concentration of half-maximal effect.
SMILES,JMJD2A Tudor inh,ALOX12 inh,HP1b chromo inh,BAZ2B block,Sfp PPTase inh,G9a inh
Cn1c(=O)c2cc(NC(=O)Cc3ccccc3F)ccc2n1C/C=C/c1ccccc1,.,-18%,.,.,.,.
CCOC(=O)CSC1=Nc2ccccc2C2=NC(CC(=O)NCc3cccs3)C(=O)N12 (stereo not drawn),-1%,?,49%,2%,4%,-4%[12.7 µM]
O=C1CN(c2ccccc2Cl)C(=O)CN1c1ccccc1Cl,0%,-16%,7%,10%,11%,12%[12.7 µM]
COc1ccc(N=C2S/C(=C\c3ccc(Cl)c([N+](=O)[O-])c3)C(=O)N2CCN(C)C)cc1,35µM*,6%,16µM*,16µM*,40µM*,?
Cc1cc(=S)nc(-c2ccccn2)[nH]1,?,?,-3%,?,35µM*,?
O=C(CC1=C2CCCCC2N(Cc2ccc(F)cc2)C1=O)NCCc1c[nH]c2ccccc12 (stereo not drawn),.,6%,.,.,.,.
O=S(=O)(c1ccc(-c2csc(-c3cccc(Cl)c3)n2)cc1)N1CCOCC1,.,-1%,.,.,.,.
C/C(=N/Nc1ccc(C(=O)O)cc1)c1ccc(O)c(O)c1O,10µM*,1%,7%,-33%,40µM*,3.5µM*
O=C(Nc1nc2cc3c(cc2s1)OCCO3)c1ccc([N+](=O)[O-])o1,-23%,2%,27%,-13%,-20%,11%[59 µM]
COc1ccc(-c2nnc(SCC(=O)NCc3ccccc3CN3CCOCC3)n2C)cc1,.,31%,.,.,.,.
Cc1ccc(N2C(=O)CS/C2=C(\C(Cl)=C(Cl)Cl)[N+](=O)[O-])cc1,40µM*,?,?,45µM*,-28%,20µM*
C=CCOc1cccc(C2C(C(=O)c3ccco3)=C(O)C(=O)N2CCN2CCOCC2)c1 (stereo not drawn),?,?,48%,?,-15%,-27%[12.7 µM]
O=C(COc1ncnc2c(Cl)cc(Cl)cc12)Nc1ccc(F)c(Cl)c1,.,-13%,.,.,.,.
CCc1ccc(-c2nc(CS(=O)CC(=O)NC3CC3)c(C)o2)cc1 (stereo not drawn),-23%,-28%,46%,-24%,-3%,?
Cc1cccc(-n2[nH]c(C)c(C=Nc3ccc4[nH]c(=O)[nH]c4c3)c2=O)c1,-10%,18%,-1%,-26%,1%,-7%
Cc1ccc2c(CN3C(=O)c4ccccc4S3(=O)=O)cc(=O)oc2c1C,.,-16%,.,.,.,.
COc1ccc(-n2[nH]c(-c3ccc(OC)c(OC)c3)cc2=O)cc1,.,1%,.,.,.,.
Cc1csc2nc(COC(=O)c3ccc(NC(=O)C(C)C)cc3)cc(=O)n12,-21%,?,-1%,-7%,.,?
CC(=O)C1=C(O)C(=O)N(c2ccc(Br)cn2)C1c1ccc(F)cc1 (stereo not drawn),1.1µM*,?,20%,56µM*,?,.
Cc1ccc(S(=O)(=O)N2CCCN(c3nnnn3-c3ccccc3)CC2)cc1,.,-28%,.,.,.,.
O=C(c1ccoc1)N1CC[C@@H](c2ccc3ccccc3c2)[C@H](O)C1,.,37%,.,.,.,.
Cc1ccc(C(C(=O)NC(C)(C)C)N(CC2CCCO2)C(=O)Cn2nnc(-c3ccc(C)o3)n2)cc1 (stereo not drawn),-21%,-25%,-1%,-10%,56µM*,45µM*
Cc1ccc2nc(-c3sc4nc(C)ccc4c3N)[nH]c2c1,-32%,35µM*,32%,1%,-9%,?
CC(C)NC(=O)c1ccccc1NC(=O)C1COc2ccccc2O1 (stereo not drawn),50µM*,0%[57.4 µM],-5%,-1%,19%,5%[59 µM]
Cn1cccc1/C=N/n1c(-c2ccc(Cl)cc2Cl)n[nH]c1=S,79µM*,?,-13%,45µM*,-10%,?
c1ccc(CNc2ccccn2)cc1,1%,0%,38%,-3%,2%,-7%
CCn1c(NC(=S)Nc2ccccc2)nc2ccccc21,?,?,-14%,5.6µM*,-1%,-9%[59 µM]
Cc1sc2nc(CN3CCN(c4ccc(O)cc4)CC3)[nH]c(=O)c2c1C,?,?,?,?,35µM*,.

# High-throughput results (PubChem BioAssay)
